Assay results taken from the supplement of paper PMC10338343.
± gives the standard deviation. In all, about 8,200 sequences were measured (“pre-steady-state target cleavage rate”: median about 0.024, highest 2% from about 1.3 on). Shown is part of a subset that was picked to be rich in the highest values.

System: MIWI (PIWIL1) piRISC loaded with L1MC piRNA (30 nt)
Experiment: pre-steady-state target cleavage rate (min^-1); MIWI and MILI are mouse PIWI proteins and EfPiwi is from a freshwater sponge; tags in brackets are library labels; higher = faster piRNA-guided slicing of the target
Settings: guide: L1MC piRNA 5'p-UAACUAAAUACUAUGCAAGCUGUAGGUCCU
Outline: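 The pre-steady-state cleavage rate came from a burst-and-steady-state fit to pooled data from three Cleave-'n-Seq trials, in which uncleaved targets were sequenced and normalised to depth and to weakly complementary targets. Each reaction held 0.1 nM transcribed, DNA-blocked target RNA library and 1 nM active affinity-purified piRISC carrying one synthetic guide, with or without 500 nM GTSF1 partner protein, in HEPES–potassium acetate buffer at 33 °C for 0–8 or 0–960 min. k3 was capped at 0.0001 min^-1.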

[1] = auxiliary factor: 500 nM mouse GTSF1
[2] = auxiliary factor: none (no GTSF1)

| Sequence | pre-steady-state target cleavage rate [1] | pre-steady-state target cleavage rate [2] |
| --- | --- | --- |
| UGGACCUACAGCUUGCAUGUAUUUAGUUA | 0.353 ± 0.055 | 0.00423 ± 0.0025 |
| UCGACCUACAGGUUGGAUAGUAUUUAGUUA | 1.16 ± 0.11 | 0.0308 ± 0.0056 |
| UGGACCUACAGCUUGCAUAGUUAAUAGAAA | 0.0323 ± 0.01 |  |
| UGGACCUACUGCUUGCAAAGUAUUUAGUUA | 1.23 ± 0.059 | 0.0383 ± 0.0078 |
| UUGACCUACAGCUUGCAUAGUAUUUAGUUA | 1.16 ± 0.061 | 0.0724 ± 0.012 |
| UGGACCUACUGCUUGCAUAGUAAUUAGUUA | 0.866 ± 0.04 | 0.033 ± 0.0084 |
| UCCACCUACAGCUUGCAUAGUUUUUACUUA | 0.173 ± 0.03 | 0.0106 ± 0.0026 |
| ACGACCAACAGCUUGCAUAGUAUUUAGUUA | 1.64 ± 0.055 | 0.0972 ± 0.018 |
| UCGACCUACACCUUGCAUAGAAUUUAGUUA | 0.395 ± 0.07 | 0.0128 ± 0.0024 |
| UGGUCCAACAGCUUGCAUAGUAUUUAGUUA | 0.852 ± 0.034 | 0.0715 ± 0.01 |
| UCCACCACAGCUUGCAUAGUAUUUAGUUA | 0.992 ± 0.035 | 0.0505 ± 0.0088 |
| UGGACCAACAGCUUGCAUAGUAUUUAGUAA | 1.17 ± 0.06 | 0.0641 ± 0.015 |
| AGGACCUACUGCUUGCAUAGUAUUUAGUAA | 0.861 ± 0.077 | 0.0651 ± 0.012 |
| UCCUGGUACAGCUAGCAUAGUAAUUAGUUA | 0.379 ± 0.053 | 0.00998 ± 0.0037 |
| AGGACCAACAGCUUGCAAAGUAUUUAGUUA | 1.18 ± 0.038 | 0.0503 ± 0.01 |
| AGGACCUACUGCUUGCUUAGUAUUUAGUUA | 1.39 ± 0.087 | 0.05 ± 0.01 |
| AGGACCUACAGCAUGCAUAGUAUUUAGUUA | 1.33 ± 0.06 | 0.073 ± 0.015 |
| AGGACCUUGUGCUUGCAUAGUAUUUAGUUA | 0.869 ± 0.046 | 0.0654 ± 0.012 |
| UCCUCCUACAGCUUGCAUAGUACUUUAGUUA | 0.588 ± 0.024 | 0.00867 ± 0.0017 |
| UGGACCCACAGCUUGCAUAGUAUUUAGUUA | 1.43 ± 0.091 | 0.0699 ± 0.011 |
| UCGAGCUACAGCUUGCAUAGUAUUUUGUUA | 1.06 ± 0.06 | 0.0528 ± 0.0088 |

| Sequence | pre-steady-state target cleavage rate [1] | pre-steady-state target cleavage rate [2] |
| --- | --- | --- |
| AGGCCCUACAGCUUGCAUAGUAUUUAGUUA | 1.15 ± 0.058 | 0.115 ± 0.018 |
| AGGUGGUACAGCUUGCAUAGUAUUUAGAAA | 0.19 ± 0.044 | 0.00559 ± 0.0016 |
| ACGACCUACAGCUUGCAUAGUAUUUAGAUA | 0.62 ± 0.044 | 0.0521 ± 0.011 |
| UCCUGCUACAGCUUGCAUUGUUUUUAGUUA | 0.0845 ± 0.0095 | 0.00988 ± 0.0021 |
| AGGACCUACAGGUUGCAAAGUAUUUAGUUA | 1.21 ± 0.045 | 0.0226 ± 0.0041 |
| UCCUCCUACAGCUUAGCAUAGUAUUUAGUUA | 1.31 ± 0.054 | 0.0108 ± 0.0023 |
| UGCUCCUACAGCUUGCAUAGUAUUUAGUUA | 1.33 ± 0.047 | 0.0726 ± 0.012 |
| AGGACCUACAGCCUGCAUAGUAUUUAGUUA | 1.51 ± 0.063 | 0.0892 ± 0.017 |
| UCCACCUACAGCGUGCAUAGUAUUUAGUUA | 1.06 ± 0.04 | 0.0325 ± 0.0056 |
| AGGACCUACAGCUUGCAAAGUAUUUAGUUA | 1.26 ± 0.053 | 0.0478 ± 0.0089 |
| UCCUGGUACACCUUGCAUAGUUUUUAGUUA | 0.0764 ± 0.027 | 0.0132 ± 0.0038 |
| AGCACCUUCAGCUUGCAUAGUAUUUAGUUA | 0.711 ± 0.089 | 0.0548 ± 0.014 |
| UCCUCCUACAGCUUGCAUAGUUAAUAGAAA | 0.0486 ± 0.014 |  |
| UCCUCCUACUGCUUGGAUAGUAUUUAGUUA | 1.21 ± 0.04 | 0.0517 ± 0.0073 |
| UCGACCAACUGCUUGCAUAGUAUUUAGUUA | 1.43 ± 0.041 | 0.0724 ± 0.012 |
| UGGAUCCUACAGCUUGCAUAGUAUUUAGUUA | 1.37 ± 0.071 | 0.0869 ± 0.014 |
| UCCUCGCUACAGCUUGCAUAGUAUUUAGUUA | 0.831 ± 0.05 | 0.0517 ± 0.0088 |
| UCCUCCUACAGCUUGUAUAGUAUUUAGUUA | 1.38 ± 0.042 | 0.0427 ± 0.008 |
| UCCUGGAUCAGCAUGCAUAGUAUUUACAAA | 0.156 ± 0.034 |  |
| UGGACCUACAGCUUGCAUAGUAUUAGUUA | 0.172 ± 0.032 | 0.00299 ± 0.0019 |
| UCCUGGUACAGCUUGCAUAGUUUAUAGUUA | 0.0594 ± 0.017 | 0.0135 ± 0.004 |

| Sequence | pre-steady-state target cleavage rate [1] | pre-steady-state target cleavage rate [2] |
| --- | --- | --- |
| UCCACCUACAGCUUGCAUUCAAUUUAGUUA | 0.0179 ± 0.0084 |  |
| UCCUGGAAGAGCUUCCAUAGUAUUUAGUUA | 0.255 ± 0.058 |  |
| UCCACGUACAGCUUGCAAAGUAUUUAGUUA | 1.19 ± 0.054 | 0.0439 ± 0.009 |
| UCCUGGAACAGCUUGCAUAGUAUUUUAGUUA | 0.875 ± 0.046 | 0.0159 ± 0.003 |
| UCCUGGAUCAGCUUGCUAAGUAUUUAGUAA | 0.00706 ± 0.004 |  |
| UCGAGCUACAGCUUGCAUAGUAUUUAGUUA | 1.41 ± 0.062 | 0.0832 ± 0.014 |
| UGGACCUACAGCUUGCAUAGUAUUUCAGUUA | 0.468 ± 0.06 | 0.0318 ± 0.0065 |
| UCCACCUACAGCUUCCAUAGAAUUUAGUUA | 0.0393 ± 0.015 |  |
| AGCACCUACAGCUUGCAUAGUAUUUAGUAA | 0.974 ± 0.12 | 0.197 ± 0.062 |
| UCGACCUACAGCUUGCAUAGUUAAUUCAAA | 0.538 ± 0.15 |  |
| UCCUGGAUGAGCAUGGAUAGUAUUUAGUUA | 0.475 ± 0.042 | 0.0081 ± 0.0031 |
| UCGACGUACAGCUUGCAAAGUAUUUAGUUA | 1.26 ± 0.043 | 0.0364 ± 0.0077 |
| UCCUGGUUGUGCUUGCAUAGUAUUUAGUAA | 0.2 ± 0.022 | 0.0175 ± 0.0053 |
| UGGACCUUCUGCUUGCAUAGUAUUUAGUUA | 1.3 ± 0.066 | 0.0534 ± 0.0096 |
| UCCUGGAUGAGCUUGCAUAGUAUAUUAGUUA | 0.464 ± 0.04 | 0.00823 ± 0.004 |
| UGGACCAACAGCUUGCUUAGUAUUUAGUUA | 1.64 ± 0.092 | 0.0497 ± 0.01 |
| UGGACCUACAGCUUGCAUACUAUUUUCAAA | 0.0881 ± 0.021 |  |
| UCCAGGUACAGCUUGCAUAGUAUUUAGUUA | 1.09 ± 0.04 | 0.0764 ± 0.011 |
| UCCUGCUACAGCUUGCUUAGUAUUUAGUUA | 0.987 ± 0.056 | 0.0337 ± 0.008 |
| UGGACCUACAGGUUGCAUAGUAUAUAGUUA | 0.549 ± 0.056 | 0.0198 ± 0.0053 |
| AGGACCUACAGGUUGGAUAGUAUUUAGUUA | 1.24 ± 0.079 | 0.0408 ± 0.0067 |
